PubChem BioAssay (NCATS)
Inconclusive results are not listed. Unmarked numbers belong to inactive results. Activity calls are given as the source filed them. Calls come from the whole dose curve; as a rule, active = well fitted inhibition curve with a large enough effect; inconclusive = small, poorly fitted or top-dose-only effect; inactive = flat fitted curve, though single readings scatter.

System: astro (control astrocytes)
Assay: Drug repurposing screens with cells derived from glioblastoma tumor samples (AID 1345199); note: nearly all actives have a fitted effect of over 40% in size
Conditions: viability, ATP luminescence, 48 h; series mostly up to 45.9 µM; activity, negative = cell killing: at the top concentration
Summary of the method: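 Primary testing used CD133+ neurospheres from four GBM patients, seven concentrations, 48 h exposure and ATP-based viability; confirmation added three slower-growing patient lines.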
% is set by controls: 0 for no effect and ±100 for the full control effect.

| Compound | activity, negative = cell killing | Potency |
| --- | --- | --- |
| CO[C@H]1[C@@H](O)[C@H](N)[C@@H](O[C@H]2O[C@H]([C@H](C)N)CC[C@H]2N)[C@H](O)[C@@H]1N(C)C(=O)CN | 4.47% |  |
| CCCCCCCCCC(=O)O | -7.01% |  |
| COc1cc(C[C@@H]2NCCc3cc(O)c(O)cc32)cc(OC)c1OC | -13.8% |  |
| NNc1nnc(Cc2ccncc2)c2ccccc12 | -14.2% |  |
| NCCCC(=O)O | -18.8% |  |
| CC(=O)O[C@H]1C[C@@H]2CC[C@@H]3[C@H](CC[C@@]4(C)[C@H]3C[C@H](N3CC[N+](C)(C)CC3)[C@@H]4OC(C)=O)[C@@]2(C)C[C@@H]1N1CC[N+](C)(C)CC1 | -19.5% |  |
| O=C(O)CC(O)(CC(=O)O)C(=O)O | -13.9% |  |
| O=C(O)c1ccccc1[O-].O=C(O)c1ccccc1[O-].[Zn+2] | -10.1% |  |
| O=C[C@H](O)[C@@H](O)[C@H](O)[C@H](O)CO | -4.09% |  |
| COc1cc2[nH]c(C)c(CCN3CCN(c4ccccc4)CC3)c2cc1OC | -15.3% |  |
| Cc1ccc(C2(O)CCN(CCCC(=O)c3ccc(F)cc3)CC2)cc1 | -14.4% |  |
| COc1ccc(CNCC(O)COc2ccc3[nH]c(=O)ccc3c2)cc1OC (configuration not stated) | -8.7% |  |
| CCCCCCCCCCCCCCCCCC(=O)OCCO | -24.1% |  |
| CN(C)Cc1ccccc1 | -7.81% |  |
| CCC(=O)OCC(=O)[C@@]1(OC(=O)CC)[C@@H](C)C[C@H]2[C@@H]3CCC4=CC(=O)C=C[C@]4(C)[C@@]3(Cl)[C@@H](O)C[C@@]21C | -17.2% |  |
| Cc1cccc(C)c1N(CCCc1cccnc1)C(=O)C(C)N (configuration not stated) | -13.5% |  |
| CCOC(=O)[C@H](CCc1ccccc1)N[C@H]1CCCN2CCC[C@@H](C(=O)O)N2C1=O | -16% |  |
| CN(C(=O)CO)c1c(I)c(C(=O)NCC(O)CO)c(I)c(C(=O)NCC(O)CO)c1I (configuration not stated) | -9.82% |  |
| CN=C(NC)NCc1ccccc1 | -10.5% |  |
| CO[C@@H]1[C@@H](O[C@@H]2O[C@H](C)[C@@H](O[C@H]3C[C@@](C)(O)[C@@H](OC(=O)CC(C)C)[C@H](C)O3)[C@H](N(C)C)[C@H]2O)[C@@H](CC=O)C[C@@H](C)[C@@H](O)/C=C/C=C/C[C@@H](C)OC(=O)C[C@H]1O |  | inactive |
| O=C(CCCN1CCC(n2c(=S)[nH]c3ccccc32)CC1)c1ccc(F)cc1 | -20% |  |
| CC(CN(C)C)CN1c2ccccc2S(=O)(=O)c2ccccc21 (configuration not stated) | -21.4% |  |
